Experimental data published in PubChem BioAssay (EPA / NIEHS).
Several values for one entry are separate records, joined by “and”; a condition that tells them apart may be missing. Equal values may be shown once. Inconclusive results are not listed. A structure can be active in one record and inactive in another. Activity calls are given as the source filed them. The calls were made as follows, unless noted: active = hit-call score of the fitted dose curve at least 0.9, where 1 is the maximum; inconclusive = response in the unintended direction; inactive = score below 0.9.

Experiments:
[1] = target: Estrogen receptor (Homo sapiens) (UniProt P03372); test: NVS_NR_hER: NovaScreen (NVS) Nuclear Receptor Binding Assay for human Estrogen Receptor (ER) (AID 2283348)
Estrogen receptor (Homo sapiens), sequence (P03372 whole entry, looked up): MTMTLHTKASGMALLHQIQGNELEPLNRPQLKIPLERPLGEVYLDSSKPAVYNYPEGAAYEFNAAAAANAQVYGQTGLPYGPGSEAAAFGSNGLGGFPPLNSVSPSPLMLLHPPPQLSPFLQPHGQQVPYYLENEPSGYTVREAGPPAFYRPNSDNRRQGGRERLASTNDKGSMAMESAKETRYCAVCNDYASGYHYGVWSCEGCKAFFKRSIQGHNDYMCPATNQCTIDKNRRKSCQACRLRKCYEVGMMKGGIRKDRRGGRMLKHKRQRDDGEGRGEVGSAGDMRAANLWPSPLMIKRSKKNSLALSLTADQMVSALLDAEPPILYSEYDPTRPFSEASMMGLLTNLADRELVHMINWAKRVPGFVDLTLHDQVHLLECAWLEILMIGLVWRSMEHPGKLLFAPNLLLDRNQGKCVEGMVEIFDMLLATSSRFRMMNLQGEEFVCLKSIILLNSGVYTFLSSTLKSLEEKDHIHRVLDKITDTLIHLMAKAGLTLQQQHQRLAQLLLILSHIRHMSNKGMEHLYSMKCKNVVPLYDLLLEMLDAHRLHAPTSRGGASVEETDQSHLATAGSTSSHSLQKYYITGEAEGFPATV
In short: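 Radiodetection of ligand displacement in a lysate-based, cell-free format using MCF7 extracts, read at 18 hours. Duplicate 25 uM primary testing, then concentration series for actives.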

[2] = TOX21_p53_BLA_p2_viability: Viability Assessment in the Tox21 HCT-116 p53 Agonism Beta-lactamase Assay, Phase 2 (AID 2283591);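 also: compound exposure lasted 16 h at 37 °C; actives lower the ATP signal meaning cytotoxicity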
In short: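 HCT-116 p53-bla cells (4000/well) rested 5 h at 37C, then received compounds in DMSO (217-fold dilution) for 16 h at 37C, 5% CO2. After the CCF4 read, CellTiter-Glo was added; ATP luminescence was read after 30 min at room temperature.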

[3] = target: Cellular tumor antigen p53 (Homo sapiens) (UniProt P04637); test: TOX21_p53_BLA_p2_ratio: Tox21 HCT-116 p53 Agonism Beta-lactamase Assay, Ratio, Phase 2 (AID 2283592)
Cellular tumor antigen p53 (Homo sapiens), sequence (P04637 whole entry, looked up): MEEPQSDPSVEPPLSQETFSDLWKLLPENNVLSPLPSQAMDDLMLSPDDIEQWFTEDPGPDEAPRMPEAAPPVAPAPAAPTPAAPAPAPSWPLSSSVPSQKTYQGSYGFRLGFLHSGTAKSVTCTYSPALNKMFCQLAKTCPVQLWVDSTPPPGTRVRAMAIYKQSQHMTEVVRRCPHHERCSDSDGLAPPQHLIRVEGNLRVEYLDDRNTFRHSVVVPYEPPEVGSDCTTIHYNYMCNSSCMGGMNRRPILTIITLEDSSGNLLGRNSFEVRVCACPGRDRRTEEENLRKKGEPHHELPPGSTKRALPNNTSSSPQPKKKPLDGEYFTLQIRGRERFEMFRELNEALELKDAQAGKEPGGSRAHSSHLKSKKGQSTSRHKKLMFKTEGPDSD
In short: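 Plated HCT116 p53-bla cells (4000/well) received compound after 5 h, then 16 h at 37C/5% CO2. CCF4-AM added, 2 h RT. Ratio of 460 to 530 nm emission taken as the p53 reporter signal.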

[4] = TOX21_p53_BLA_p3_viability: Viability Assessment in the Tox21 HCT-116 p53 Agonism Beta-lactamase Assay, Phase 3 (AID 2283593);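 also: cells exposed to compound for 16 h before reading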
In short: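 HCT-116 cells (4000/well) rested 5 h at 37C, then got DMSO compounds by pin tool (217-fold dilution) for 16 h at 37C, 5% CO2. After the bla read, CellTiter-Glo was added and luminescence read at 30 min, room temperature.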

[5] = target: Cellular tumor antigen p53 (Homo sapiens) (UniProt P04637); test: TOX21_p53_BLA_p3_ratio: Tox21 HCT-116 p53 Agonism Beta-lactamase Assay, Ratio, Phase 3 (AID 2283596)
In short: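 Cells were seeded at 4000/well, rested 5 h at 37C, then dosed with DMSO compound solutions (217-fold dilution) for 16 h. CCF4-AM substrate was loaded for 2 h at room temperature, and the 460/530 nm emission ratio was fitted for gain of signal versus DMSO.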

[6] = TOX21_p53_BLA_p4_viability: Viability Assessment in the Tox21 HCT-116 p53 Agonism Beta-lactamase Assay, Phase 4 (AID 2283597);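 also: hits lower the luminescence signal meaning cytotoxicity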
In short: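 Readout: ATP luminescence (CellTiter-Glo), measured 30 min after reagent addition at RT. The reagent followed a 2 h CCF4-AM incubation, and the cells had been exposed to compound for 16 h at 37C.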

[7] = target: Cellular tumor antigen p53 (Homo sapiens) (UniProt P04637); test: TOX21_p53_BLA_p5_ratio: Tox21 HCT-116 p53 Agonism Beta-lactamase Assay, Ratio, Phase 5 (AID 2283599)
In short: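 HCT-116 cells carrying a p53-inducible beta-lactamase reporter were seeded at 4000 cells/well and dosed after 5 h with compound in DMSO (217-fold dilution). After 16 h at 37C, CCF4-AM substrate was added for 2 h, and the 460/530 nm emission ratio was scored as gain-of-signal versus DMSO.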

[8] = TOX21_p53_BLA_p5_viability: Viability Assessment in the Tox21 HCT-116 p53 Agonism Beta-lactamase Assay, Phase 5 (AID 2283600)
In short: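 Workflow: seed 4000 cells per well, wait 5 h, add compounds (DMSO, 217-fold dilution), incubate 16 h, load CCF4-AM 2 h, add CellTiter-Glo, read luminescence after 30 min.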

[9] = target: Cellular tumor antigen p53 (Homo sapiens) (UniProt P04637); test: TOX21_p53_BLA_p4_ratio: Tox21 HCT-116 p53 Agonism Beta-lactamase Assay, Ratio, Phase 4 (AID 2283601)
In short: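 HCT116 cells carrying an inducible beta-lactamase reporter were plated at 4000 cells/well, rested 5 h, then exposed to compounds in DMSO (217-fold dilution) for 16 h at 37C. CCF4-AM substrate was loaded 2 h at room temperature; 460/530 nm emission ratio scored gain-of-signal versus DMSO.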

[10] = target: CCAAT/enhancer-binding protein beta (Homo sapiens) (UniProt P17676); test: ATG_C_EBP_CIS: Attagene CIS-FACTORIAL HepG2 Assay for human CCAAT/Enhancer Binding Protein (C/EBP) beta (AID 2282927; active = hit-call score of the fitted dose curve at least 0.9, where 1 is the maximum; inactive = score below 0.9); details: HepG2 Attagene cis-factorial transcription factor reporter; actives raise or lower the signal
CCAAT/enhancer-binding protein beta (Homo sapiens), sequence (P17676 whole entry, looked up, the tested form may be a part): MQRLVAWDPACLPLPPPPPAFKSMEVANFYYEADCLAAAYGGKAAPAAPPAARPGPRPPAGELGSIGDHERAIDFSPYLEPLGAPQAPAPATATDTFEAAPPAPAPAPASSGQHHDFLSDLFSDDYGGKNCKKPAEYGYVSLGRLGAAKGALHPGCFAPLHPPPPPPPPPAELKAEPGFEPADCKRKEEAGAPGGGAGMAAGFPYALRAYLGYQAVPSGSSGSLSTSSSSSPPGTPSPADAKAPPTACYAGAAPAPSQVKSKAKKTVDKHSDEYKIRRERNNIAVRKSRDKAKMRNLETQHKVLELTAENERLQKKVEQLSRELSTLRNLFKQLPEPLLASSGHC
In short: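 Chemical-treated HepG2 cells (24 h) bearing cis-regulated reporter constructs were processed for total RNA, then reverse transcription, PCR amplification, fluorescent primer extension and fragment analysis; gain- and loss-of-signal were fitted against DMSO.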

[11] = ATG_CMV_CIS: Attagene CIS-FACTORIAL HepG2 Assay for human CMV (Internal Marker) (AID 2282928; active = hit-call score of the fitted dose curve at least 0.9, where 1 is the maximum; inactive = score below 0.9;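 also: endpoint acts as a background internal control marker rather than a target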); details: HepG2 CMV promoter reporter, transcription factor profiling; actives raise or lower the signal
In short: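 24 h chemical treatment, HepG2 with transient multi-reporter transfection; RNA → oligo(dT) RT → PCR → 6-FAM extension → HpaI digest → CE fluorescence. Bidirectional fit, DMSO negative control.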

[12] = ATG_DR4_LXR_CIS: Attagene CIS-FACTORIAL HepG2 Assay for human Liver X Receptor (LXR), DR4 submotif (AID 2282929; active = hit-call score of the fitted dose curve at least 0.9, where 1 is the maximum; inactive = score below 0.9); details: HepG2 Attagene DR4 cis-reporter, mRNA transcription; actives raise or lower the signal
In short: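 HepG2 cells were transiently transfected with multiple cis-regulated reporter units and dosed for 24 hours. The DR4 reporter mRNA was quantified by RT-PCR, 6-FAM labelling and capillary electrophoresis. Bidirectional fits used DMSO as baseline.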

[13] = ATG_AP_2_CIS: Attagene CIS-FACTORIAL HepG2 Assay for human Activator Protein 2 (AP-2) (AID 2282932; active = hit-call score of the fitted dose curve at least 0.9, where 1 is the maximum; inactive = score below 0.9); details: HepG2 AP-2 cis-reporter, Attagene transcription factor profiling; actives raise or lower the signal
In short: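 Cells (HepG2) transfected with promoter-driven reporter constructs, treated 24 h. Total RNA reverse-transcribed, reporter cDNA PCR-amplified, FAM-labelled by primer extension, digested, resolved by capillary electrophoresis. Activity fitted both directions versus DMSO.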

[14] = ATG_BRE_CIS: Attagene CIS-FACTORIAL HepG2 Assay for human Bone Morphogenetic Protein (BMP) Response Element (BRE) (AID 2282933; active = hit-call score of the fitted dose curve at least 0.9, where 1 is the maximum; inactive = score below 0.9); details: HepG2 BMP response element reporter, Attagene transcription factor profiling; actives raise or lower the signal
In short: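 HepG2 cells transiently transfected with multiplexed cis-element reporter units were dosed with chemical for 24 h. Reporter mRNA was measured by RT-PCR with fluorescent labelling, HpaI digestion and capillary electrophoresis; bidirectional fitting relative to DMSO.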

[15] = target: Transcription factor E2F1 (Homo sapiens) (UniProt Q01094); test: ATG_E2F_CIS: Attagene CIS-FACTORIAL HepG2 Assay for human E2F Transcription Factor 1 (AID 2282935; active = hit-call score of the fitted dose curve at least 0.9, where 1 is the maximum; inactive = score below 0.9); details: HepG2 Attagene cis-reporter, E2F reporter RNA transcripts; actives raise or lower the signal
Transcription factor E2F1 (Homo sapiens), sequence (Q01094 whole entry, looked up): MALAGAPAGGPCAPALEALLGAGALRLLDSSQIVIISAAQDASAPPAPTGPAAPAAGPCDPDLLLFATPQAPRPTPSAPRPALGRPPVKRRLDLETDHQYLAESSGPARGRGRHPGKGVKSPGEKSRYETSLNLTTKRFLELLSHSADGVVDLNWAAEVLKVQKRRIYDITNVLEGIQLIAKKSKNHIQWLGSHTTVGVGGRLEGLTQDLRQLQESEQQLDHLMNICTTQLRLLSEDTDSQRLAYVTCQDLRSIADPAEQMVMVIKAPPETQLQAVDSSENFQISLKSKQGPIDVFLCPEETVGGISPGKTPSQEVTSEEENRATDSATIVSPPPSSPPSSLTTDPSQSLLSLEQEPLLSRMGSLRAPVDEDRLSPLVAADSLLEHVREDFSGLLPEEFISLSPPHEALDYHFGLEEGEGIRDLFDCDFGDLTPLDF
In short: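 First, HepG2 cells were transfected with reporter transcription units. Next, they were dosed for 24 h. Then RNA was isolated, converted to cDNA, PCR-amplified, FAM-labeled, HpaI-digested and analyzed by capillary electrophoresis.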

[16] = ATG_E_Box_CIS: Attagene CIS-FACTORIAL HepG2 Assay for human Enhancer Box (E-box) (AID 2282936; active = hit-call score of the fitted dose curve at least 0.9, where 1 is the maximum; inactive = score below 0.9); details: HepG2 E-box cis-reporter transcription, actives raise or lower the signal
In short: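 Endogenous transcription factor activity was sensed in human HepG2 liver cells through transfected cis-promoter reporter units. After 24 h of dosing, total RNA was reverse-transcribed and reporter cDNA resolved by capillary electrophoresis.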

[17] = ATG_M_61_CIS: Attagene CIS-FACTORIAL HepG2 Assay for M61 Transcription Factor (Internal Marker) (AID 2282937; active = hit-call score of the fitted dose curve at least 0.9, where 1 is the maximum; inactive = score below 0.9); details: HepG2 Attagene CIS-FACTORIAL M61 internal marker reporter; actives raise or lower the signal
In short: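 HepG2 cells transiently transfected with multiplexed cis-promoter reporter units reporting endogenous transcription factor activity, measured 24 h after dosing. Reporter mRNA quantified by RT-PCR and capillary electrophoresis; bidirectional fit against DMSO baseline.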

[18] = ATG_EGR_CIS: Attagene CIS-FACTORIAL HepG2 Assay for human Early Growth Response 1 (EGR1) (AID 2282938; active = hit-call score of the fitted dose curve at least 0.9, where 1 is the maximum; inactive = score below 0.9); details: HepG2 Attagene CIS-FACTORIAL EGR reporter mRNA; actives raise or lower the signal
In short: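 HepG2 cells transiently transfected with cis-element-driven multiplexed reporter units, dosed for 24 h. EGR1-element reporter mRNA quantified by RT-PCR, 6-FAM labelling, HpaI digestion and capillary electrophoresis; bidirectional fit versus DMSO.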

[19] = ATG_M_19_CIS: Attagene CIS-FACTORIAL HepG2 Assay for M19 Transcription Factor (Internal Marker) (AID 2282939; active = hit-call score of the fitted dose curve at least 0.9, where 1 is the maximum; inactive = score below 0.9); details: HepG2 Attagene CIS-FACTORIAL M19 internal marker reporter; actives raise or lower the signal
In short: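 HepG2 cells transiently transfected with cis-regulated multiple reporter transcription units were dosed for 24 h; reporter mRNA was quantified by RT-PCR, 6-FAM primer-extension labelling, HpaI digestion and capillary electrophoresis, with bidirectional fitting against DMSO baseline.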

[20] = ATG_FoxO_CIS: Attagene CIS-FACTORIAL HepG2 Assay for human Forkhead box O (FoxO) (AID 2282943; active = hit-call score of the fitted dose curve at least 0.9, where 1 is the maximum; inactive = score below 0.9); details: HepG2 Attagene cis-reporter, FoxO element, mRNA; actives raise or lower the signal
In short: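 24 h chemical exposure, HepG2 with transient cis-MRTU transfection. RNA extraction, oligo(dT) RT, reporter-specific PCR, primer-extension labelling, HpaI digestion, CE fragment analysis; bidirectional fit, DMSO baseline.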

For `Nc1nc(N)c2nc(-c3ccccc3)c(N)nc2n1`, the outcome [1] was “inactive”, the AC50 [2] was 85.6 µM (active) and the outcome [2] was “inactive”. For the same compound, the AC50 [3] was 32.3 µM (active) and 16.7 µM (active), the outcome [3] was “inactive” and the outcome [4] was “inactive”. The AC50 [5] was 33.5 µM (active), the outcome [5] was “inactive” and the outcome [6] was “inactive”. For the same compound, the AC50 [7] was 17.5 µM (active) and 38.9 µM (active) and 28 µM (active), the outcome [8] was “inactive” and the AC50 [9] was 26.9 µM (active) and 21.1 µM (active) and 29.1 µM (active).

With `COc1cc(CNC(=O)CCCC/C=C/C(C)C)ccc1O` the outcome [2] was “inactive”, the outcome [3] was “inactive” and the outcome [4] was “inactive”. The outcome [5] was “inactive”, the outcome [6] was “inactive” and the outcome [7] was “inactive”. For the same compound, the outcome [8] was “inactive” and the outcome [9] was “inactive”.

With `CCCCC(CC)COC(=O)C=Cc1ccc(OC)cc1` (centres undefined) the outcome [2] was “inactive”, the outcome [3] was “inactive” and the outcome [4] was “inactive”. The outcome [5] was “inactive”, the outcome [6] was “inactive” and the outcome [7] was “inactive”. The outcome [8] was “inactive”.

For `c1ccc2c(c1)Oc1ccccc1S2`, the outcome [10] was “inactive”, the outcome [11] was “inactive” and the AC50 [12] was 171 µM (active). The outcome [13] was “inactive”, the outcome [14] was “inactive” and the outcome [15] was “inactive”. The AC50 [16] was 57.3 µM (active), the outcome [17] was “inactive” and the outcome [18] was “inactive”. The outcome [19] was “inactive”, the outcome [20] was “inactive” and the outcome [2] was “inactive”. The outcome [3] was “inactive”, the outcome [4] was “inactive” and the outcome [6] was “inactive”. The outcome [7] was “inactive” and the outcome [9] was “inactive”.
